MARV entry inh = blocks Marburg virus binding to or entry into cells | Marburg virus pseudotyped entry inhibition, cell reporter | Potency, µM (top dose mostly 37.8 µM), for the others: top-dose activity change, negative = inhibition, usual class: inhibitors | 300,000 tested, 1.8% active | AID 540276; calls by dose curve; tested in HEK293 cells; also: potency is read from the fitted curve at half-maximal effect; % is scaled to controls: 0 for no effect and ±100 for the full control effect
LASV entry inh = blocks Lassa virus binding to or entry into cells; Lassa virus pseudotype entry inhibition, cell reporter; Potency, µM (titrated, usually from 37.9 µM), inactives show top-dose activity change, negative = inhibition, usual class: inhibitors; AID 540256; 300,000 tested, 1.2% active; calls by dose curve; tested in HEK293 cells; also: potency is read from the fitted curve at half-maximal effect; % is scaled to controls: 0 for no effect and ±100 for the full control effect; nearly all actives have a fitted effect of over 50% in size
HCV inh = inhibitors of hepatitis C virus infection; AID 651820; Huh7.5.1 HCVcc-Cre infection, luciferase reporter, 44 h; 340,000 tested, 3.4% active; Potency, µM (titrated, usually from 41.8 µM), inactives show at the highest dose activity change, negative = inhibition, hits mostly inhibitors; also: potency is read from the fitted curve at half-maximal effect; % is scaled to controls: 0 for no effect and ±100 for the full control effect
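Cells seeded at 1,000/well and cultured 4 h, then compounds added followed by HCVcc-Cre virus (~0.5 moi). After 44 h further culture, luciferase substrate was added, plates held 15 min at room temperature, and luminescence read for 15 sec.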
VACV Venus inh = vaccinia inhibition (Venus reporter). Vaccinia virus Venus reporter expression, fluorescence. Potency, µM (top dose mostly 36.5 µM), inactives show at the highest dose activity change, negative = inhibition, usual class: inhibitors. 330,000 tested, 0.46% active. AID 720580; calls by dose curve; tested in A549 cells; also: potency is read from the fitted curve at half-maximal effect; % is scaled to controls: 0 for no effect and ±100 for the full control effect; nearly all actives have a fitted effect of over 30% in size
HCMV antiviral = blocks human cytomegalovirus replication; HFF cells, HCMV-luciferase reporter, 72 h; stronger effect = lower value; 410,000 tested, 4.5% active; activity change, negative = inhibition, % at 57.5 µM; in the data active = activity change below about -60%; inconclusive = no clear call, values can overlap the other calls; inactive = above about -39%; also: % is scaled to controls: 0 for no effect and ±100 for the full control effect
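Steps: HFFs plated, 16 h 37C; compounds added; HCMV-luciferase added to MOI 1 PFU/cell; 72 h 37C; OneGlo reagent, 5 min room temperature; luminescence read, normalized to controls.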
VACV mCherry inh = vaccinia inhibition (mCherry reporter); AID 720579; Vaccinia virus mCherry reporter infection, fluorescence; 310,000 tested, 0.63% active; Potency, µM (highest dose often 36.5 µM), for the others: at the top dose activity change, negative = inhibition, most hits filed as inhibitors; calls by dose curve; tested in A549 cells; also: potency is read from the fitted curve at half-maximal effect; % is scaled to controls: 0 for no effect and ±100 for the full control effect; nearly all actives have a fitted effect of over 35% in size
WI-38 cytotox = toxic to WI-38 fibroblasts in PNC inhibitor counter-screen. 120 tested, under 10 active. WI-38 normal lung fibroblasts, ATPLite luminescence ATP viability, 24 h. shares compounds with MARV entry inh. Potency, µM (top dose mostly 46.1 µM), for the others: top-dose activity change, negative = cytotoxicity, hits mostly inhibitors
PNC inh conf = confirmation of perinucleolar compartment assembly inhibitors | Potency, µM (top dose mostly 46.1 µM), inactives show top-dose activity, negative = PNC inhibition, hits mostly inhibitors | AID 2730 | 120 tested, 50% active | PC3M PTB-GFP, PNC prevalence imaging, 16 h | shares compounds with MARV entry inh
PC3M casp3-7 = PC3M caspase 3/7 activation by PNC inhibitor hits | 120 tested, under 10 active | shares compounds with MARV entry inh | activity change, positive = activation, % at 46.1 µM | PC3M-GFP caspase 3/7 activation, luminescence, 24 h | AID 2731
HCV confirm = confirmation of hepatitis C virus inhibitors | shares compounds with HCV inh | HCVcc-Cre infectious virus cell assay, luciferase, inhibition | Potency, µM (titrated, usually from 41.8 µM), inactives show at the top dose activity, negative = inhibition, actives largely listed as inhibitors | 640 tested, 78% active | AID 720575; also: potency is read from the fitted curve at half-maximal effect; nearly all actives have a fitted effect of over 80% in size
HCV host tox = host cell cytotoxicity counter-screen for HCV inhibitors; shares compounds with HCV inh; HCV host cell line cytotoxicity counterscreen; Potency, µM (doses to about 41.8 µM), for the others: at the highest dose activity change, negative = cytotoxicity, most hits filed as inhibitors; 640 tested, 22% active; AID 720576;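 also: potency is read from the fitted curve at half-maximal effect; 44 h compound exposure; % is scaled to controls: 0 for no effect and ±100 for the full control effect; nearly all actives have a fitted effect of over 55% in size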
Starred values were filed as active, the others as inactive; i = inactive; ? = inconclusive; · = no result shown; [ ] = remark or other dose. This is a sample that favours compounds with a hit; in the whole collection about 7.8% have one here. Unless noted, calls follow the shape of the dose curve; as a rule, active = well fitted curve in the direction sought with a large enough effect; inconclusive = small, poorly fitted or top-dose-only effect, or another doubt; inactive = no such curve, though single readings can be large; an effect the other way counts as inactive or inconclusive.

SMILES | MARV entry inh | LASV entry inh | HCV inh | VACV Venus inh | HCMV antiviral | VACV mCherry inh | HCV confirm | HCV host tox | others
COc1cc(OC)c(/C=C/c2cc3c4ccccc4ccc3[n+](C)c2)c(OC)c1 | · | · | · | -15.5% | · | -22.7% | · | ·
CC(C)NC(=O)N1[C@@H]2CN(C(=O)c3ccc(F)cc3)c3ccccc3[C@@H]2[C@@H]1CO | · | · | · | · | -6.1 | · | · | ·
COc1ccc(-c2nc3ccccc3o2)cc1NC(=O)c1ccc(OCC(C)C)cc1 | 4.5%[46.1 µM] | ? | · | -12.0% | 19.8 | -12.2% | · | ·
O=[N+]([O-])c1cc(/C=N/Nc2nc3ccccc3[nH]2)c(O)cc1O | 8.91µM* | 10µM* | ? | ? | -98.8* | 2.82µM* | · | · | WI-38 cytotox=-16.2%;PNC inh conf=28.2µM*;PC3M casp3-7=-23.3
O=C(Nc1ccc(Cl)c(Cl)c1)Nc1nnc(CC2=CCCCC2)s1 | · | · | 2.82µM* | · | ? | · | 7.05µM* | 7.91µM*
CC#CC[N+](C)(C)CCCCCCCCCCCC | 10.3µM* | ? | 5.01µM* | · | -100.6* | · | 14.1µM* | -41.5%
CC(C)c1ccc(NC(=O)CSc2nnc(-c3ccccc3)n2C)cc1 | · | · | · | -22.2% | · | -21.4% | · | ·
Cc1[nH]nc2c1-c1nc3ccccc3nc1C(C)(C)C2 | ? | ? | 5.62µM* | · | -74.3* | · | 7.91µM* | ?
Cc1ccccc1C(=O)NNC(=S)Nc1cccc(C(F)(F)F)c1 | ? | ? | ? | ? | -13.1 | ? | · | · | WI-38 cytotox=-3.3%;PNC inh conf=-19.7%;PC3M casp3-7=-6.6
CCOc1cc(CNC(C)(C)C)ccc1OCC(=O)Nc1cccc(C(F)(F)F)c1 | ? | -9.1%[46.1 µM] | ? | -9.7% | -20.3 | -20.0% | 3.15µM* | 17.4%
CCOc1ccc(C(=O)C(CCC(CN(C)C)C(=O)c2ccc(OCC)cc2)CN(C)C)cc1 (stereo not given) | 1.03µM* | 4.11µM* | 3.16µM* | · | -98.9* | · | 7.91µM* | 7.91µM*
Cc1cc(SCC(=O)c2cc(C)n(C)c2C)nc2ccccc12 | ? | ? | -21.7% | -4.1% | -20.6 | -12.5% | · | · | WI-38 cytotox=-10.5%;PNC inh conf=?;PC3M casp3-7=5.2
O=C(Nc1ccccc1)c1nn(-c2ccccc2)c(=O)cc1C(F)(F)F | -0.4% | -3.0% | ? | 8.9% | -4.0 | · | · | ·
CCN(CC)c1ccc(/C=N/NC(=O)c2ccoc2C)c(O)c1 | · | · | 2.82µM* | ? | -100.0* | 1.12µM* | 7.05µM* | 7.91µM*
COc1ccc(-n2nc(C(=O)N3CCCCC3)c3c4ccccc4n(C)c3c2=O)cc1Cl | -2.5%[46.1 µM] | 4.0%[46.1 µM] | · | -15.3% | 1.6 | -13.6% | · | ·
C/C(=N\NC(N)=S)C1=CCC2C3CC[C@H]4CC(O)CC[C@]4(C)C3CC[C@]12C (stereo not given in full) | · | · | ? | · | -38.0 | · | 7.91µM* | 0.0%
Cc1cccc2sc(NC(=O)c3ccc(OCC4CCCO4)cc3)nc12 (stereo not given) | ? | 25.7% | ? | -9.3% | 0.0 | -1.9% | · | ·
CCOC(=O)c1cccc(NC(=O)c2cc3sccc3n2C)c1 | 10.0% | -6.8% | 3.16µM* | · | 109.4 | · | 25µM* | -28.6%
Cc1cnc(NC(=O)CCCc2nc3ccccc3s2)s1 | ? | ? | 2.82µM* | 5.62µM* | -101.1* | · | 15.8µM* | -34.7%
O=C(NC(Cc1c[nH]c2ccccc12)C(=O)Nc1ccc(OC(F)(F)F)cc1)c1cccs1 (stereo not given) | 2.59µM* | 2.06µM* | ? | -25.8% | -97.0* | ? | · | · | WI-38 cytotox=-10.1%;PNC inh conf=7.08µM*;PC3M casp3-7=-2.7
Cc1ccc(Cl)cc1N1CCN(C(=O)CCC(=O)Nc2ccc3nc(N4CCC(C)CC4)cc(C)c3c2)CC1 | 10.7%[46.1 µM] | ? | · | -4.4% | -2.7 | -4.5% | · | ·
COc1ccccc1NC(=O)c1cc(=O)c2ccc(C)c(C)c2o1 | ? | 23.2%[46.1 µM] | · | 3.3% | -9.4 | -3.4% | · | ·
Cc1cccc(/C=C(\c2nc3ccccc3[nH]2)S(=O)(=O)c2ccccc2)c1 | 12.6µM* | ? | 11.2µM* | ? | -98.3* | ? | · | · | WI-38 cytotox=?;PNC inh conf=22.4µM*;PC3M casp3-7=-9.8
Cc1ccc2c(c1)c(=O)c(C(=O)c1ccc3c(c1)OCO3)cn2Cc1cccc(F)c1 | ? | -16.9%[46.1 µM] | · | 1.3% | -0.4 | -4.7% | · | ·
Cc1cccc(Cn2c(NCCO)nc3c2c(=O)n(C)c(=O)n3C)c1 | ? | -28.5% | 1.78µM* | ? | -74.7* | ? | 3.96µM* | 2.5µM*
SMILES | MARV entry inh | LASV entry inh | HCV inh | VACV Venus inh | HCMV antiviral | VACV mCherry inh | HCV confirm | HCV host tox | others
COc1ccccc1NS(=O)(=O)c1cc(C(=O)NC2CCN(Cc3ccccc3)CC2)ccc1C | · | · | 5.62µM* | · | -62.3* | · | 2.8µM* | 2.23µM*
CC1(C)NC(=O)N(CC(=O)Nc2nc(-c3ccc(F)cc3)cs2)C1=O | 2.7% | 6.0% | 3.55µM* | -12.8% | 76.3 | -12.3% | ? | -5.3%
O=C1CCC[C@H]2[C@@H](Cc3ccccc3)[C@H](NCc3ccccc3)CC[C@]23CCCN13 | · | · | · | · | -9.1 | · | · | ·
COc1cccc(CNC(=O)Nc2ccc3c(c2)N(C)C(=O)c2ccccc2S3)c1 | -5.5%[46.1 µM] | -17.4%[46.1 µM] | · | -26.5% | ? | -21.3% | · | ·
COC(=O)[C@@]1(Cc2ccc(OC)cc2)[C@H]2c3cc(C(=O)N4CCCC4)n(CCN4CCOCC4)c3C[C@H]2CN1C(=O)c1ccccc1 | · | · | · | 3.8% | -15.7 | -9.6% | · | ·
O=[N+]([O-])c1cccc2ccc(/C=C/c3ccc(F)cc3)nc12 | 1.2% | 15.7% | 1µM* | -22.2% | 1.7 | ? | 3.15µM* | -21.1%
COc1cc(NC(=O)CSc2nc(-c3ccco3)cc(C(F)(F)F)n2)cc(OC)c1OC | -10.7%[46.1 µM] | -20.6%[46.1 µM] | · | -14.1%[7.34 µM] | ? | -7.0%[7.34 µM] | · | ·
COc1ccc(C(=O)NCC(c2ccc(N(C)C)cc2)N2CCCC2)cc1 (stereo not given) | · | -3.6%[46.1 µM] | · | ? | -26.2 | 5.5% | · | ·
CN(CCOc1ccccc1)CC(=O)Nc1cccc(Br)c1 | 21.7%[46.1 µM] | 2.8% | ? | -4.9% | 36.6 | -1.4% | · | ·
CC1=C(C)/C(=N/OC(=O)c2cccc([N+](=O)[O-])c2)C=CC1=O | ? | -17.5% | 7.08µM* | · | · | · | 31.5µM* | 31.5µM*
